HPGD inh = blocks human HPGD enzyme activity; P15428; actives 4.3% (n = 150,000); Potency, µM, hits mostly inhibitors; AID 894; purified HPGD, NADH fluorescence kinetic, PGE2 substrate
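20 nM HPGD preincubated 15 min at room temperature with compound in 50 mM Tris-HCl pH 8, 0.01% Tween 20. Started with 1 mM NAD+ and 30 uM prostaglandin E2; NADH fluorescence (360/450 nm) read 5 times over 30-s intervals, last minus first.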
IMPase inh = cell-permeable inhibitors of inositol monophosphatase (IMPase); P97697; CHO-M1 cells, IP1 accumulation, HTRF TR-FRET ratio; inhibition (IP1 accumulation), % at 46.1 µM; 120,000 tested, under 10 active; AID 901; active means well fitted curve in the direction sought with a large enough effect in the signal ratio, not every such curve was filed as active; inconclusive means small, poorly fitted or top-dose-only effect, or a change in a side signal; inactive means no such curve, though single readings can be large or run the other way; the % refers to the signal ratio;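 further: cells stimulated with carbachol in lithium chloride buffer; higher means more IMPase inhibition seen as more IP1 and lower FRET ratio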
Target sequence (P97697 whole entry, looked up): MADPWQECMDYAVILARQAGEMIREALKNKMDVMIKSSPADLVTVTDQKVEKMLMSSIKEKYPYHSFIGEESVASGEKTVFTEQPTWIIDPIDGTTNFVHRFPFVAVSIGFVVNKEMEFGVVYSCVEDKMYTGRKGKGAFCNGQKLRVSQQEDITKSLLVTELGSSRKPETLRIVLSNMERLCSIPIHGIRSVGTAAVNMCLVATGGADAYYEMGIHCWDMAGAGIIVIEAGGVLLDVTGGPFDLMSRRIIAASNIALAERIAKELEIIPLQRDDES
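CHO-M1 cells (CHO stably expressing M1 receptor), compound up to 46 uM final, stimulated with carbachol (50 uM as added) in buffer with 50mM LiCl, pH 7.4, 30 min at 37C. Cytosolic IP1 read by TR-FRET; AC50 from Hill fits.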
ALDH1A1 inh = ALDH1A1 (human) enzyme inhibition; Potency, µM (series often up to 75.3 µM), most hits filed as inhibitors; P00352; actives 7.3% (n = 220,000); Purified ALDH1A1, NADH fluorescence, propionaldehyde substrate
A number is an active result; n = inactive; u = inconclusive; x = not tested or not shown; [ ] = another dose, or the depositor's remark. Hits are enriched below; roughly 9% of the tested compounds scored in any of these assays. Unless noted, the call rests on the fitted dose curve; in most records, active means well fitted inhibition curve with a large enough effect (not every such curve was filed as active); inconclusive means small, poorly fitted or top-dose-only effect, or another doubt; inactive means no such curve, though single readings can be large or run the other way.

SMILES | HPGD inh | IMPase inh | ALDH1A1 inh
CCCOc1ccc(-c2nc[nH]c2[N+](=O)[O-])cc1 | x | x | n
O[Si@](CCCN1CCCCC1)(c1ccc(F)cc1)C1CCCCC1 | x | n | x
CSc1nc(-c2ccco2)nn1C(=O)c1ccccc1 | 14.1µM | n | n
O=C(O)C1CCN(C(=O)CSc2nc3ccccc3s2)CC1 | x | x | n
CN1CCN(/N=C/c2ccc(-c3ccccc3)cc2)CC1 | x | x | n
Cc1nn(Cc2ccccc2)c(=O)n1N(C)c1ncc(C(F)(F)F)cc1Cl | n | n | n
O=C(NC1CC1)c1cc(F)c(F)cc1Cl | 22.4µM | n | n
Cc1ccccc1NC(c1cccc(Cl)c1)c1nnnn1C1CCCCC1 (stereo not given) | n | x | n
COc1ccc(-n2cnnc2SCC(=O)c2ccc(S(=O)(=O)N3CCOCC3)cc2)cc1 | n | n | 1.4µM
CCC1CCCCN1C(=O)c1ccc(OC2CCN(C(=O)C3CC3)CC2)cc1 (stereo not given) | x | x | n
Cc1cc(=S)[nH]c2ccccc12 | 14.1µM | n | u
CCOC(=O)Cn1nnnc1CN(CCc1ccccc1)Cc1cc2cc(CC)ccc2[nH]c1=O | n | n | u
CCOC(=O)c1c(CC(C)C)csc1NC(C)=O | n | n | n
O=C1N/C(=C\c2ccc(N3CCOCC3)c(F)c2)C(=O)N1Cc1ccccc1 | n | n | u
CCOc1ccccc1C1C(C(=O)Nc2ccccc2OC)=C(C)Nc2nnnn21 (stereo not given) | n | n | u
O=C(Nc1nnc(COc2ccc(Cl)cc2)s1)c1ccco1 | x | x | 3.2µM
CC(C)c1cccc(C(C)C)c1NC(=O)Cn1c(=O)cnc2ccccc21 | n | x | n
Clc1cccc(Cl)c1CO/N=C/c1c(-c2ccccc2)nc2n1CCS2 | u | n | n
CC(NC(=O)C1CCC1)c1ccc2c(c1)OCO2 (stereo not given) | 20µM | n | n
Cc1ccc(-c2cc(C(=O)N3CCN(C(=O)c4ccco4)CC3)no2)cc1 | n | n | n
CC(NC(=O)c1cc2c(s1)CCCC2)C(C)(C)C (stereo not given) | 14µM | n | n
Cc1ccc(C(C)NC(=O)C2CCCO2)cc1C (stereo not given) | 15.8µM | n | n
CCOC(=O)c1ccc(N2C(=O)CC(N3CCN(C(=O)c4ccco4)CC3)C2=O)cc1 (stereo not given) | n | n | u
CCCn1c(-c2ccc(F)cc2)nc2c(NCCCN(C)C)nc(C)nc21 | n | x | u
CC(NC(=O)OC(C)(C)C)C(=O)NC(CCC(=O)OCc1ccccc1)C(N)=O (stereo not given) | x | x | n
SMILES | HPGD inh | IMPase inh | ALDH1A1 inh
COc1cc(/C=C2/NC(=O)N(Cc3ccccc3F)C2=O)ccc1Oc1ccc([N+](=O)[O-])cn1 | n | x | 0.22µM
COC(=O)c1c(NC(C)=O)sc(C)c1C | x | x | n
CSc1nsc(/C=C/Nc2ccc(Cl)cc2)c1C#N | n | n | 7.94µM
Cc1cc(Nc2ccccc2F)n2ncnc2n1 | n | n | n
CC(=O)Nc1sc2c(c1C#N)CCCC2 | n | n | n
O=C(NC1CCCCC1)Sc1ccc(Cl)cc1 | 8.91µM | n | u
CCN(CCn1cccn1)Cc1c(C(=O)N2CCCCCCC2)nc2ccc(Cl)cn12 | x | x | n
COc1ccccc1-n1cnc2cc(C(=O)NC3CCCC3)ccc21 | 16µM | n | n
CCOC(=O)Cc1csc(NC(=O)COc2cc(C)cc(C)c2)n1 | x | x | n
CC[C@@H]1/C=C(\C)C[C@H](C)C[C@H](OC)[C@H]2O[C@@](O)(C(=O)C(=O)N3CCCC[C@H]3C(=O)O[C@H](/C(C)=C/[C@@H]3CC[C@@H](O)[C@H](OC)C3)[C@H](C)[C@@H](O)CC1=O)[C@H](C)C[C@@H]2OC | x | x | n
CC1CN(C(=O)COC(=O)c2c(Cl)cccc2Cl)CC(C)O1 (stereo not given) | x | x | n
CC1CCCCN1C(=O)COc1ccc(F)cc1 (stereo not given) | x | x | n
COc1ccc(C(CCN(Cc2ccc(OC)c(OC)c2)C(C)=O)c2ccccc2)cc1 (stereo not given) | x | n | u
CCCCC1CC(C)(C(=O)CSc2nc3ccccc3s2)OC1=O (stereo not given) | n | n | u
COc1ccc(C2C(C(=O)OC3CCCCC3)=C(C)Nc3nnnn32)c(OC)c1OC (stereo not given) | n | x | n
